Test results: the supplement of paper PMC6992640
± gives the standard deviation of the averaged measurements.

Experiments:
Test in all cases: cell viability (% of vehicle); higher = less cytotoxic
HCI01 [1] = cells of a triple-negative basal-like breast cancer xenograft; conditions: 1 µM; 72 h
UCD52 [2] = cells of a triple-negative basal-like breast cancer xenograft; conditions: 1 µM; 72 h
WHIM2 [3] = cells of a triple-negative basal-like breast cancer xenograft; conditions: 1 µM; 72 h
WHIM30 [4] = cells of a triple-negative basal-like breast cancer xenograft; conditions: 1 µM; 72 h
HCI01 [5] = conditions: 10 µM; 72 h
HCI03 = cells of an ER-positive luminal breast cancer xenograft; conditions: 10 µM; 72 h
HCI09 = cells of a triple-negative luminal androgen receptor type breast cancer xenograft; conditions: 10 µM; 72 h
HCI11 = cells of an ER-positive luminal breast cancer xenograft; conditions: 10 µM; 72 h
HCI13 = cells of an ER-positive luminal breast cancer xenograft; conditions: 10 µM; 72 h
HCI16 = cells of a triple-negative basal-like breast cancer xenograft; conditions: 10 µM; 72 h
UCD52 [6] = conditions: 10 µM; 72 h
WHIM2 [7] = conditions: 10 µM; 72 h
WHIM30 [8] = conditions: 10 µM; 72 h

Row | SMILES | cell viability (HCI01 [1]) | cell viability (UCD52 [2]) | cell viability (WHIM2 [3]) | cell viability (WHIM30 [4]) | cell viability (HCI01 [5]) | cell viability (HCI03) | cell viability (HCI09) | cell viability (HCI11) | cell viability (HCI13) | cell viability (HCI16) | cell viability (UCD52 [6]) | cell viability (WHIM2 [7]) | cell viability (WHIM30 [8])
1 | Cc1c(Cl)cccc1Nc1ccccc1C(=O)O [Tolfenamic Acid] | 95.9 | 102 | 106 | 92.6 | 100 ± 30 | 118 | 80.6 ± 9.7 | 91.9 | 71.1 ± 33 | 103 | 70.7 ± 3.2 | 41.7 ± 14 | 77.7 ± 3.3
2 | O=C(NC1CCN(CCCCC2(C(=O)NCC(F)(F)F)c3ccccc3-c3ccccc32)CC1)c1ccccc1-c1ccc(C(F)(F)F)cc1 [Lomitapide] | 92.2 | 56.3 | 62.7 | 63.8 | 34.8 ± 7.4 | 49.3 | 26.5 ± 2.4 | 43.7 | 33.8 ± 3.2 | 47.3 | 33 ± 3 | 41 ± 4.1 | 109 ± 5.5
3 | CC(CCC(=O)O)C1CCC2C3CCC4CC(O)CCC4(C)C3CCC12C (stereo unspecified) [Lithocholic Acid] | 89.2 | 96.6 | 92.9 | 91.5 | 65.5 ± 50 | 132 | 95.1 ± 24 | 103 | 84.8 ± 7 | 91.3 | 86.8 ± 6.5 | 37.8 ± 10 | 90.1 ± 6.3
4 | Clc1ccc(COC(Cn2ccnc2)c2ccc(Cl)cc2Cl)c(Cl)c1.O=[N+]([O-])O (stereo unspecified) [Miconazole Nitrate] | 100 | 96.9 | 111 | 95.9 | 32 ± 8.9 | 93.1 | 27.3 ± 7.1 | 79.9 | 56.9 ± 7.8 | 113 | 48.6 ± 5.8 | 37 ± 9.7 | 128 ± 2
5 | Br.Cc1ccc(Sc2ccccc2N2CCNCC2)c(C)c1 | 113 | 71.2 | 102 | 80.6 | 28 ± 3 | 44.4 | 17.5 ± 4 | 76.7 | 39.1 ± 6.4 | 35.3 | 23.6 ± 4.2 | 33.9 ± 14 | 26.9 ± 4.6
6 | Cc1ccc(-n2[nH]c(C)c(NN=C3C=CC=C(c4cccc(C(=O)O)c4)C3=O)c2=O)cc1C [Eltrombopag] | 85.8 | 94.6 | 101 | 96.2 | 28.3 ± 15 | 94.9 | 20.5 ± 4.7 | 60.9 | 54.9 ± 3 | 125 | 57 ± 2.9 | 37.8 ± 14 | –
7 | CC1=CC(=O)c2ccccc2C1=O [Menadione] | 98.6 | 94.2 | 105 | 98.2 | 61.6 ± 55 | 51.9 | 31.3 ± 7.9 | 30.5 | 57.3 ± 4.9 | 57.6 | 30.5 ± 2.1 | 44.1 ± 10 | 138 ± 14
8 | CO[C@H]1C[C@@H]2CC[C@@H](C)[C@@](O)(O2)C(=O)C(=O)N2CCCC[C@H]2C(=O)O[C@H]([C@H](C)C[C@@H]2CC[C@@H](OC(=O)C(C)(CO)CO)[C@H](OC)C2)CC(=O)[C@H](C)/C=C(\C)[C@@H](O)[C@@H](OC)C(=O)[C@H](C)C[C@H](C)/C=C/C=C/C=C/1C [Temsirolimus] | 76.2 | 55.1 | 80 | 74.2 | 31.8 ± 1.4 | 57.5 | 26.7 ± 8.6 | 54.3 | 24.6 ± 11 | 45.2 | 23.1 ± 2.3 | 42.4 ± 15 | 30.5 ± 1.6
9 | C=C1C(=CC=C2CCCC3(C)C2CCC3C(C)CCCC(C)(C)O)CC(O)CC1O (stereo unspecified) [Calcitriol] | 70.8 | 50.1 | 46.8 | 92.9 | 27.6 ± 12 | 119 | 27 ± 5.2 | 73.4 | 66.4 ± 6.8 | 107 | 55.7 ± 0.62 | 39.3 ± 9.2 | 137 ± 14
10 | Nc1ncn(C2OC(CO)C(O)C2O)c(=O)n1 (stereo unspecified) [5-Azacytidine] | 91.5 | 70.1 | 91.3 | 93.9 | 59.1 ± 13 | 85 | 27.2 ± 6.3 | 170 | 53.1 ± 9.2 | 103 | 53.4 ± 3.7 | 35.1 ± 14 | 198 ± 19
11 | COC(=O)NC(C(=O)NC(Cc1ccccc1)C(O)CN(Cc1ccc(-c2ccccn2)cc1)NC(=O)C(NC(=O)OC)C(C)(C)C)C(C)(C)C (stereo unspecified) [Atazanavir] | 92.8 | 80.2 | 91.7 | 84.6 | 88.35 ± 0.71 | 80 | 57.5 ± 2 | 74.5 | 81.7 ± 5.1 | 151 | 51.6 ± 3.1 | 73.7 ± 1.3 | 82.1 ± 5.5
12 | COc1cc(C(=O)NS(=O)(=O)c2ccccc2C)ccc1Cc1cn(C)c2ccc(NC(=O)OC3CCCC3)cc12 [Zafirlukast] | 93.6 | 95.3 | 111 | 97.2 | 24.1 ± 0.82 | 87.8 | 22.3 ± 1.4 | 86.4 | 111 ± 2.8 | 106 | 78.7 ± 6.7 | 42.6 ± 1.2 | 116 ± 8.7
13 | CN1CCN(CCCN2c3ccccc3Sc3ccc(C(F)(F)F)cc32)CC1.Cl.Cl [Trifluoperazine 2HCl] | 95.7 | 82.1 | 102 | 84.9 | 42.8 ± 8.5 | 57.4 | 30.2 ± 8 | 82.1 | 42.2 ± 2 | 54.1 | 33.8 ± 2.4 | 43.3 ± 3.1 | 97.8 ± 6.6
14 | COC1=C(OC)C(=O)C(CCCCCCCCCCO)=C(C)C1=O [Idebenone] | 91.1 | 90.2 | 107 | 94.5 | 34 ± 2.8 | 107 | 39.1 ± 18 | 87.2 | 92.2 ± 61 | 104 | 78.2 ± 6.6 | 78.4 ± 30 | 51.9 ± 20
15 | Oc1c(Cl)cc(Cl)c2cccnc12 [Chloroxine] | 93.2 | 96.7 | 96.5 | 71.6 | 36.5 ± 3.6 | 56.7 | 28.7 ± 2.7 | 69.7 | 65 ± 15 | 130 | 120 ± 88 | 79.7 ± 55 | 48.9 ± 4.8
16 | C#Cc1cccc(Nc2ncnc3cc(OCCOC)c(OCCOC)cc23)c1.Cl [Erlotinib Hydrochloride] | 63.1 | 68.3 | 50.1 | 80.5 | 75.1 ± 35 | 50 | 59 ± 12 | 104 | 69.8 ± 5.8 | 100 | 52.4 ± 1.8 | 48 ± 8.3 | 84.5 ± 5.2
17 | CS(=O)(=O)O.Cc1c(O)cccc1C(=O)NC(CSc1ccccc1)C(O)CN1CC2CCCCC2CC1C(=O)NC(C)(C)C (stereo unspecified) [Nelfinavir Mesylate] | 90.1 | 61.6 | 101 | 81.4 | 64.3 ± 30 | 92.1 | 30.1 ± 3.1 | 104 | 48.22 ± 0.17 | 53.7 | 48 ± 2 | 38.4 ± 2 | 71.9 ± 5.4
18 | Cl.OC(c1cc(C(F)(F)F)nc2c(C(F)(F)F)cccc12)C1CCCCN1 (stereo unspecified) [Mefloquine hydrochloride] | 97.5 | 66 | 103 | 74 | 31.9 ± 1.3 | 40.5 | 23.9 ± 5.5 | 51.4 | 44.6 ± 6.4 | 30 | 30.3 ± 5.2 | 37.7 ± 2 | 49 ± 2.9
19 | Cc1c(C(=O)NN2CCCCC2)nn(-c2ccc(Cl)cc2Cl)c1-c1ccc(Cl)cc1 [Rimonabant] | 87.4 | 91.1 | 100 | 82.6 | 72.2 ± 38 | 114 | 22.2 ± 6.1 | 87.3 | 74.2 ± 19 | 96.7 | 62.3 ± 10 | 35.9 ± 10 | 68.4 ± 15
20 | COc1ccc2cc1Oc1ccc(cc1)CC1c3c(cc4c(c3Oc3cc5c(cc3OC)CCN(C)C5C2)OCO4)CCN1C (stereo unspecified) [Cepharanthine] | 86.1 | 52.9 | 80.7 | 60.6 | 57.1 ± 12 | 64.3 | 26.6 ± 5.9 | 73.5 | 159 ± 37 | 170 | 36.2 ± 1.8 | 64.7 ± 8.1 | 94.3 ± 9.8
21 | CC(C)(C)c1ccc(C(O)CCCN2CCC(C(O)(c3ccccc3)c3ccccc3)CC2)cc1 (stereo unspecified) [Terfenadine] | 89 | 79.9 | 81.1 | 73.1 | 34.4 ± 5.2 | 38.1 | 30.4 ± 2.9 | 55.3 | 48.3 ± 4.8 | 45.8 | 35.1 ± 4 | 42 ± 2.8 | 29.6 ± 3.5
22 | CNCCC(Oc1ccc(C(F)(F)F)cc1)c1ccccc1.Cl (stereo unspecified) [Fluoxetine HCl] | 91.1 | 75.6 | 99.1 | 84.1 | 98.1 ± 5 | 98.4 | 84.6 ± 29 | 75.2 | 104 ± 12 | 58.6 | 47.8 ± 1.9 | 44.9 ± 6 | 65.9 ± 10
23 | Clc1ccc(C(Cn2ccnc2)OCc2ccc(Sc3ccccc3)cc2)c(Cl)c1.O=[N+]([O-])O (stereo unspecified) [Fenticonazole Nitrate] | 89.6 | 92.5 | 107 | 91.5 | 40.8 ± 0.92 | 96.9 | 19.2 ± 2.4 | 74.8 | 44.74 ± 0.32 | 105 | 59.12 ± 0.32 | 40.7 ± 11 | 91.8 ± 8.3
24 | COc1cccc2c1C(=O)c1c(O)c3c(c(O)c1C2=O)CC(O)(C(=O)CO)CC3OC1CC(N)C(O)C(C)O1 (stereo unspecified) [Doxorubicin] | 80.1 | 42.1 | 30.4 | 44.2 | 56.3 ± 15 | 188 | 28.8 ± 3.4 | 49.6 | 176 ± 59 | 60.4 | 24.297 ± 0.024 | 50.6 ± 5.6 | 80.7 ± 5.3
25 | CN1CCN(c2ccc(C(=O)/N=c3\[nH][nH]c4ccc(Cc5cc(F)cc(F)c5)cc34)c(NC3CCOCC3)c2)CC1 [Entrectinib] | 92.3 | 72.6 | 81.7 | 71.9 | 28.2 ± 2.5 | 59.8 | 22.8 ± 0.65 | 48.9 | 41 ± 5.5 | 58.5 | 36.98 ± 0.05 | 42.6 ± 4.1 | 41.8 ± 12
26 | Clc1ccc(COC(Cn2ccnc2)c2ccc(Cl)cc2Cl)cc1.O=[N+]([O-])O (stereo unspecified) [Econazole nitrate] | 101 | 92 | 115 | 92.7 | 33.7 ± 2 | 88.1 | 27.3 ± 11 | 116 | 36.3 ± 1.7 | 105 | 54 ± 2.1 | 45.3 ± 14 | 90.6 ± 24
27 | CCC(=C(c1ccccc1)c1ccc(OCCN(C)C)cc1)c1ccccc1.O=C(O)CC(O)(CC(=O)O)C(=O)O [Tamoxifen Citrate] | 111 | 101 | 86.2 | 99.9 | 74 ± 57 | 78.8 | 28.1 ± 6 | 96.5 | 37.6 ± 3.9 | 59.7 | 34.5 ± 0.98 | 42.4 ± 7.6 | 104 ± 7.1
28 | CN(C)CC=CC(=O)Nc1cc2c(Nc3ccc(F)c(Cl)c3)ncnc2cc1OC1CCOC1 (stereo unspecified) [Afatinib (BIBW2992)] | 71.3 | 27.2 | 50.9 | 49.6 | 25.61 ± 0.24 | 47.7 | 15.1 ± 1.8 | 73.5 | 43.4 ± 1.5 | 55.4 | 18.7 ± 0.37 | 34.6 ± 2.6 | 44.3 ± 6.3
29 | CC[C@@]1(O)C(=O)OCc2c1cc1n(c2=O)Cc2cc3c(CN(C)C)c(O)ccc3nc2-1 [Topotecan] | 65.9 | 101 | 56.5 | 37.4 | 42.8 ± 6.2 | 128 | 28.1 ± 0.98 | 44.4 | 49.1 ± 5.8 | 73 | 42.4 ± 0.96 | 44.5 ± 3.2 | 83.2 ± 6.8
